The record followed here is PubChem BioAssay AID651551 (Sanford-Burnham Center for Chemical Genomics, 2012).

The target of the assay is PEG-3 (UniProt Q6IN02). The experiment in a line: GAPDH versus PEG-3 reporter suppression – cell-based, luminescence, counter-screen for PEG-3 promoter inhibitor project, SAR follow-up (AID 651551). As to conditions: HeLa PEG-Prom / GAPDH luciferase reporter, 6 or 24 h, run 1, 24 h; at 99 µM (top of the series).
With `O=C(Nc1nc(-c2ccccc2)cs1)c1nn(-c2ccccc2)c(=O)c2ccccc12`, the inhibition % (higher = more inhibition) was 13%. With `COc1ccc(-n2nc(C(=O)NCC(=O)Nc3cccc(OC)c3)c3ccccc3c2=O)cc1` the figure was 24.5%; with `Cc1ccc(Cl)cc1Nc1nc(-c2sc(NC(=O)c3ccco3)nc2C)cs1`, 24.5%. Turning to `COc1ccc(-n2nc(C(=O)NCC(=O)Nc3cc(OC)c(OC)c(OC)c3)c3ccccc3c2=O)cc1OC`, the inhibition % (higher = more inhibition) was found to be 47.5%. As to `Cc1cc(NC(=O)c2ccccc2)n(-c2nc3ccccc3[nH]2)n1`, the inhibition % (higher = more inhibition) is -6.81%.

For `CCCn1nc(C(=O)Nc2nc(-c3ccccn3)cs2)c2ccccc2c1=O`, the inhibition % (higher = more inhibition) was 39.1%. As to `CCn1cc(C(=O)NCc2ccco2)c(=O)c2cc(S(=O)(=O)N3CCCC3)ccc21`, the inhibition % (higher = more inhibition) was found to be 47.5%. For `COCCCNC(=O)c1ccc(Cn2c(=O)c3ccccc3n(Cc3ccccc3C#N)c2=O)cc1`, the inhibition % (higher = more inhibition) was determined as 54.2%. For `Cc1nc(NC(=O)c2ccccc2)sc1-c1csc(Nc2cccc(Cl)c2C)n1`, the inhibition % (higher = more inhibition) was -27.2%.

On to `COc1ccc(Cl)cc1Nc1nc(-c2sc(NC(=O)c3ccccc3)nc2C)cs1`, for which the inhibition % (higher = more inhibition) was 44.2%. To `Cc1cc(NC(=O)c2ccccc2)n(-c2nc3ccccc3n2C)n1` belongs 10.1%; to `Cc1cc(NC(=O)c2ccccc2C)n(-c2nc3ccccc3[nH]2)n1`, 47.5%; to `O=C(Nc1nccs1)c1nn(-c2ccccc2)c(=O)c2ccccc12`, 41.8%. For the compound `Cc1nc(NC(=O)c2ccccc2)sc1-c1csc(Nc2ccccc2Cl)n1`, the inhibition % (higher = more inhibition) was -64.6%. As for `Cc1cc(NC(=O)c2cccc(C)c2C)n(-c2nc3ccccc3[nH]2)n1`, the inhibition % (higher = more inhibition) turned out to be 79.1%. With `O=C(Nc1nc2ccccc2s1)c1nn(-c2ccccc2)c(=O)c2ccccc12` the figure was -7.12%; with `CCCn1nc(C(=O)Nc2nc(-c3ccncc3)cs2)c2ccccc2c1=O`, 31.6%; with `COc1ccc(-n2nc(C(=O)NCC(=O)Nc3ccc(OC)c(OC)c3)c3ccccc3c2=O)cc1`, 53.3%. Turning to `Cc1nc(NC(=O)c2ccccc2)sc1-c1csc(Nc2ccccc2)n1`, the inhibition % (higher = more inhibition) was 73.4%. For the compound `CCCn1nc(C(=O)Nc2nc3ccccc3s2)c2ccccc2c1=O`, the inhibition % (higher = more inhibition) stood at 33.1%. `COc1ccccc1Nc1nc(-c2sc(NC(=O)c3ccco3)nc2C)cs1`: the inhibition % (higher = more inhibition) is 18.8%. Regarding `Cc1cc(NC(=O)c2ccccc2C(F)(F)F)n(-c2nc3ccccc3[nH]2)n1`, the inhibition % (higher = more inhibition) worked out at 93.5%. On to `CCn1nc(C(=O)Nc2nc(-c3ccccn3)cs2)c2ccccc2c1=O`, for which the inhibition % (higher = more inhibition) came out at 49.2%.
